Screens deposited in PubChem by Johns Hopkins Ion Channel Center.
In the library only some 1.6% were active in any assay of this set; here they are far more common.
KCNQ2 pot: potentiators of rat KCNQ2 potassium channel; CHO-K1 KCNQ2, FluxOR thallium flux fluorescence; hits give high values; B-score at 10 µM; 310,000 tested, 0.54% active; AID 2239;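 active = fluorescence ratio B-score at least 3 SD of library B-scores, with initial fluorescence B-score within 3 of them, cut at about 5.3 in these data; same plate scores as AID 2156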;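 also: B-score of peak minus minimum over baseline fluorescence ratio after K+ and Tl+ stimulus; positive B-score means potentiation of KCNQ2 with more thallium influx and brighter signal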
Target sequence (O88943 whole entry, looked up): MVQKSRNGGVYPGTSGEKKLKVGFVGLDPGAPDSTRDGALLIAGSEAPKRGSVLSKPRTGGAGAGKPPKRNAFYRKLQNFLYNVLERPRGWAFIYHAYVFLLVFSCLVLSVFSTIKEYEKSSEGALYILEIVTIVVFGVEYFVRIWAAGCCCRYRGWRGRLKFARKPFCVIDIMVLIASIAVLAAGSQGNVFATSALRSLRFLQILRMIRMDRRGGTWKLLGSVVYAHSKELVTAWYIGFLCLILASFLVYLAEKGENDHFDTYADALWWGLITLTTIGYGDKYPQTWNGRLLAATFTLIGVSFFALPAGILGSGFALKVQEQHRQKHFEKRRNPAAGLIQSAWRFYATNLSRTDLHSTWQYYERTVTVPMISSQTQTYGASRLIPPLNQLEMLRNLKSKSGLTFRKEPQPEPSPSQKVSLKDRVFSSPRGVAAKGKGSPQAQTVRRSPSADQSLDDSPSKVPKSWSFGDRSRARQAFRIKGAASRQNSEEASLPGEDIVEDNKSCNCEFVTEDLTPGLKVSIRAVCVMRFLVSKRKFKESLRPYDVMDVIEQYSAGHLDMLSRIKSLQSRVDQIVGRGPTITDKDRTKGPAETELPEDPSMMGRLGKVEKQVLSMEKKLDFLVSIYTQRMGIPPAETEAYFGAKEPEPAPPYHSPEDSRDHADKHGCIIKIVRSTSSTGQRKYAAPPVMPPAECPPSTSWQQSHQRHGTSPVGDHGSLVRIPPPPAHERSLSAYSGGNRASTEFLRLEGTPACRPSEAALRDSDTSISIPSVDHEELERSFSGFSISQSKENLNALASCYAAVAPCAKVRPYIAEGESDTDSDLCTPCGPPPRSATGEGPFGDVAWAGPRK
KCNQ2 inh: KCNQ2 (rat) channel inhibition; CHO-K1 KCNQ2, FluxOR thallium flux, 20 min; hits give low values; AID 2156; O88943; 310,000 tested, 1.1% active; B-score at 10 µM;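 active = fluorescence ratio B-score at most minus 3 library SDs, with starting brightness B-score within 2 library SDs, cut at about -5.5 in these data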
Each line names hits and unclear results; the compound was inactive in the other large screens; ! = a repeat was not active.

Cc1ccc(CSCC(=O)N(C)CC(=O)Nc2ccccc2C(F)(F)F)cc1	none (no result: KCNQ2 pot)
Cc1ccc(NCc2ccccc2OCc2ccccc2F)cc1	none (no result: KCNQ2 pot)
Cc1ccc(C)c2[nH]c(=O)c(C(c3nnnn3CCc3ccccc3)N3CCOCC3)cc12 (centres undefined)	KCNQ2 inh -6
Cn1cnnc1SCC(=O)NC1CCCN(Cc2ccccc2F)C1 (centres undefined)	none
O=C(O)c1ccc2c(c1)C1C=CCC1C(c1ccncc1)N2 (centres undefined)	none
Clc1nnc(N/N=C/c2ccccc2)c2ccccc12	none
CCOC(=O)C1=C(C)NC(SCC(=O)OC)=C(C#N)C1c1ccc(C(=O)OC)cc1 (centres undefined)	none (no result: KCNQ2 pot)
Clc1ccc(CSc2snnc2-c2ccccc2)cc1	none (no result: KCNQ2 pot)
CCN(CC)C(=O)C1=C(C)Nc2nc3ccccc3n2C1c1cccc(OC)c1 (centres undefined)	KCNQ2 inh -7.7
Cc1c(O)cccc1C(=O)N[C@@H](CSc1ccccc1)[C@H](O)CN1C[C@H]2CCCC[C@H]2C[C@H]1C(=O)NC(C)(C)C	KCNQ2 inh -5.73!
O=C(N/N=C/c1cccc(Oc2ccccc2)c1)c1cc[n+]([O-])cc1	none (no result: KCNQ2 pot)
Cn1c(SCC(=O)Nc2ccc(Cl)cc2F)nnc1-c1ccco1	KCNQ2 inh -5.8
Cc1ccc(C)c(OCc2cc(C(=O)NC3CCOC(C)(C)C3)no2)c1 (centres undefined)	none
CC(=O)c1cc(Cl)ccc1OC(=O)c1ccco1	none
CC(=O)NCc1ccc(C(=O)O)cc1	none (no result: KCNQ2 pot)
CC(C)NCC(O)COc1cccc2ccccc12 (centres undefined)	none (no result: KCNQ2 pot)
COCCCN(C(=O)c1ccccc1)c1nc(-c2ccc(OC)cc2)cs1	KCNQ2 inh -5.9
CCCCCNC(=O)c1cccc(S(=O)(=O)N2CC3(C)CC2CC(C)(C)C3)c1 (centres undefined)	none
Cc1cc2c(cc1S(=O)(=O)NCCc1ccccc1)NC(=O)CO2	none
Cc1ccc(C)c2[nH]c(=O)c(C(c3nnnn3C3CCCC3)N3CCOCC3)cc12 (centres undefined)	KCNQ2 inh -6.1
CC1CCN(C(=O)C2CCC(=O)N(Cc3ccc(Cl)cc3)C2)CC1 (centres undefined)	none
O=C(CSc1nnc2ccc(-c3cccnc3)nn12)Nc1cccc(F)c1	none (no result: KCNQ2 pot)
CC(=O)C1=C(c2ccccc2)NC(=O)NC1c1ccccc1 (centres undefined)	none
Cc1cc2ccccc2nc1SCC(=O)NC1CCCC1	none
CC1CCN(c2ccccc2NC(=O)c2cc([N+](=O)[O-])ccc2N2CCOCC2)CC1	KCNQ2 inh -5.67
Oc1cc(Br)ccc1C=Nc1ccc(N2CCCCC2)cc1	KCNQ2 inh -5.8
COC(=O)C(C)Oc1ccc(-c2nccc(-c3ccccn3)n2)cc1 (centres undefined)	none
ClC1(Cl)CC1CSc1nnc(-c2ccncc2)o1 (centres undefined)	none (no result: KCNQ2 pot)
COc1ccc(NC(=O)CN2CCC(NC(=O)c3ccc(OC)cc3)CC2)cc1	none
COc1cccc(C(=O)OCC(=O)NC(C)CCc2ccccc2)c1O (centres undefined)	none (no result: KCNQ2 pot)
Cc1ccc(S(=O)(=O)Nc2nc3ccccc3nc2Nc2cccc(S(=O)(=O)N3CCCC3)c2)cc1	none (no result: KCNQ2 pot)
CS(=O)(=O)N1CCN(C(=O)Nc2ccccc2)CC1	none
COc1cc(-c2cc(C(=O)Nc3ccc(S(N)(=O)=O)cc3)c3ccccc3n2)cc(OC)c1OC	none (no result: KCNQ2 pot)
CCN(c1ccccc1)S(=O)(=O)c1ccc(F)c(C(=O)O)c1	none
O=C(CC(c1ccccc1)c1ccco1)Nc1nccs1 (centres undefined)	none (no result: KCNQ2 pot)
Nc1c2c(nc3ccc(Br)cc13)N(C1CCCCC1)CC2	KCNQ2 inh -5.8
CCOc1ccc(/C=C2/SC(=O)NC2=S)cc1	KCNQ2 pot 25.8
c1ccc2c(Nc3nc(N4CCOCC4)c4ccccc4n3)cccc2c1	KCNQ2 inh -6.5
CCOC(=O)N1CCN(C(=O)c2cc(Cl)c(Cl)cc2C(=O)O)CC1	none (no result: KCNQ2 pot)
O=C(CCC(=O)N(CC(=O)NC1CCCC1)Cc1ccccc1)Nc1nccs1	none
N[C@@H](Cc1cc(I)c(Oc2ccc(O)c(I)c2)c(I)c1)C(=O)O	none
Cc1ccc(NC(=O)CN(c2ccc(Cl)cc2)S(=O)(=O)c2cc([N+](=O)[O-])ccc2Cl)c(C)c1	KCNQ2 inh -7.9
CC(=O)c1c(C)[nH]c(C(=O)NNC(=O)COc2ccc(Cl)cc2C)c1C	KCNQ2 inh -5.8
CCOC(=O)C(Sc1cc(-c2ccccc2)nc2ncnn12)C(C)=O (centres undefined)	none (no result: KCNQ2 pot)
O=C(NC(=S)N1CCCCCC1)c1ccccc1Cl	none
Oc1ccc2ccccc2c1CN1CCN(c2ccccc2F)CC1	KCNQ2 pot 13
COc1ccccc1NC(=O)c1ccc(NC(=O)CSc2ncn[nH]2)cc1	none
O=C(NCc1nc2ccccc2[nH]1)c1ccccc1F	none
COc1ccccc1CNC(=O)C1CCC(CNS(=O)(=O)c2cccc3cccnc23)CC1 (centres undefined)	none (no result: KCNQ2 pot)
COc1ccc(OC)c(C(C(=O)NC2CCCCC2)N(C(=O)c2snc(C(N)=O)c2N)c2ccccc2OC)c1 (centres undefined)	none (no result: KCNQ2 pot)
O=C(Nc1cc(Sc2nc3ccccc3s2)cc([N+](=O)[O-])c1)c1ccccc1F	KCNQ2 inh -6
